A selection: hits, their analogues and other compounds. The true share with any hit is near 2.4%.
D2 ag-1: agonists of human D2 dopamine receptor. P14416. HEK293 T-REx D2 cells, calcium flux agonist mode. activation, % at 2 µM. actives 0.53% (n = 340,000). AID 485358;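 active means activation over 3 SD above normal in the single-dose calcium agonist read, cut at about 30% in these data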
Target sequence (P14416 whole entry, looked up): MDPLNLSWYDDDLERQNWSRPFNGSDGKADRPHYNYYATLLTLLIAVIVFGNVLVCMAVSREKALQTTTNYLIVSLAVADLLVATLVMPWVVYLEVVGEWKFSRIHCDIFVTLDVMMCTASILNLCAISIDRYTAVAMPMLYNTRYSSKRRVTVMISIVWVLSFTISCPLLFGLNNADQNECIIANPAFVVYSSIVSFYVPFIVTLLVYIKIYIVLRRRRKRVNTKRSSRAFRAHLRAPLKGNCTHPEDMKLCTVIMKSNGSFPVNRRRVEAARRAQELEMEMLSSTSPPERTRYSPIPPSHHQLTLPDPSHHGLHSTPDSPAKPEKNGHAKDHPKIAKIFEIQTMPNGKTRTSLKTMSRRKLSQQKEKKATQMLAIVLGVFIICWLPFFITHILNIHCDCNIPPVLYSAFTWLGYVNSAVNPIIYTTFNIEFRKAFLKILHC
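Agonism scored from kinetic calcium signal (1 read/sec, 180 s) following compound pin transfer, after a 10 s baseline. Cells: HEK293 Trex line expressing inducible D2 receptor coupled to calcium, dye-loaded after overnight culture at 30 C.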
D2 PAM-1: positive allosteric modulators of human D2 dopamine receptor; DiscoveRx D2 beta-arrestin cells, luminescence, 90 min; 100% = 57 uM dopamine signal; potentiation, % (test concentration not listed); actives 0.23% (n = 360,000); in the data active means potentiation above about 50%; inconclusive means mostly about 30% to 49%
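D2 cells co-treated with compound plus 50 nM dopamine (EC20) for 90 min at 37 deg C to detect potentiation. Beta-arrestin recruitment was read as enzyme-fragment luminescence after 1 h at ambient temperature. Full response was set by 57 uM dopamine.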
D2 ag-2: activates the human D2 dopamine receptor | P14416 | DiscoveRx PathHunter D2 beta-arrestin, luminescence, 90 min; 100% = 57 uM dopamine signal | activation, % (concentration not given with the values) | actives 0.084% (n = 360,000); in the data active means activation above about 40%; inconclusive means between about 15% and that limit
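Agonist mode: compounds alone added to overnight-plated D2 PathHunter cells for 90 min at 37 C, with 57 uM final dopamine (EC100) defining full response. Beta-arrestin recruitment detected by chemiluminescent reagent, read after 1 h at ambient temperature.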
D2 PAM-2: positive allosteric modulators of human D2 dopamine receptor; P14416; actives 0.34% (n = 340,000); AID 485347; HEK293 T-REx D2, calcium flux, EC20 dopamine potentiation; potentiation, % at 10 µM;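 active means potentiation over 3 SD above the plate norm, cut at about 30% in these data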
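Tetracycline-induced Hek293 Trex D2 cells, force-coupled to calcium, loaded with no-wash calcium dye. Compound added with 180 s kinetic read for agonism, then EC20 dopamine and a further 180 s read for potentiation.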
D2 antagonist: antagonizes the human D2 dopamine receptor. P14416. inhibition, % at 10 µM. AID 485344. HEK293 TREx D2 cells, calcium flux, dopamine EC80. actives 2% (n = 340,000); in the data active means inhibition above about 30%; inactive means below that, where a call was filed
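Antagonism is scored as inhibition of an EC80 dopamine-evoked calcium signal in a force-coupled, tetracycline-inducible HEK293 T-REx D2 line, with compound present 180 s before agonist.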
D3 arrestin ag: confirmation of human D3 dopamine receptor agonists, beta-arrestin | shares compounds with D2 ag-1 | DiscoveRx D3 beta-arrestin cells, luminescence, 90 min | Potency, µM (titrated, usually from 76.9 µM), most hits filed as activators | actives 4% (n = 2,300); further: nearly all actives have a fitted effect of over 70% in size
D2 ag-3: activates human D2 dopamine receptor in D3 counterscreen; shares compounds with D2 ag-1; DiscoveRx PathHunter D2 beta-arrestin, luminescence, 90 min; response scale: percent relative to full dopamine signal; Potency, µM (top dose mostly 76.9 µM), hits mostly activators; actives 5.9% (n = 2,300); AID 720507; further: nearly all actives have a fitted effect of over 70% in size
Large screens that a line does not name were inactive (follow-up assays come after a bar, where shown). Unless noted, the call rests on the fitted dose curve; in most records, active means well fitted activation curve with a large enough effect; inconclusive means small, poorly fitted or top-dose-only effect; inactive means flat fitted curve, though single readings scatter.

O=[N+]([O-])c1cc(-c2nc(-c3ccccc3)no2)ccc1N1CCOCC1	none (no result: D2 PAM-1, D2 ag-2, D2 antagonist)
Cc1ccc(NC(=O)CN2CCc3ccccc3C2)cc1S(=O)(=O)N(C)C	D2 ag-1 47.5 | D3 arrestin ag inactive | D2 ag-3 inactive
Cc1oc(-c2cccs2)nc1CN1CCN(C(C)C)C(CCO)C1 (stereo unspecified)	none
Nc1ccc(C(=O)c2cccs2)cc1[N+](=O)[O-]	none | D3 arrestin ag inactive | D2 ag-3 inactive
CCCN(CC(=O)Nc1ccccc1OC)C(=O)CSC(=S)N1CCCC1	none | D3 arrestin ag inactive | D2 ag-3 inactive
COc1ccc(-c2c(-c3cc(OC)cc(OC)c3)n(C)c3ccc(-c4ccc(S(N)(=O)=O)cc4)cc23)cc1	none | D3 arrestin ag inactive | D2 ag-3 inactive
COc1ccc(C2CC(c3ccc(Cl)cc3)Nc3nc(NC(=O)c4ccco4)nn32)cc1 (stereo unspecified)	none
COc1ccc(-c2c(C#Cc3ccsc3)c3cc(-c4ccc(C(N)=O)cc4)ccc3n2C)cc1	none (no result: D2 ag-1, D2 PAM-2, D2 antagonist)
CCN1CCc2nc(NC(=O)c3ccccc3)sc2C1	none
O=C(c1cccc(NS(=O)(=O)c2ccc(Br)cc2)c1)N1CCN(c2ccccc2O)CC1	none | D3 arrestin ag inactive | D2 ag-3 inactive
CC(=O)Oc1ccc(N2C(=O)CCC2=O)cc1	none
Cc1coc(C)c1C(=O)Nc1ccc2ccccc2c1	none | D3 arrestin ag inactive | D2 ag-3 inactive
Cc1ccc(C)c(Nc2nc3ccc(C)cc3n3cnnc23)c1	none
Cc1nnc(NC(=O)NC(C)N2C(=O)C3C4C=CC(C4)C3C2=O)s1 (stereo unspecified)	none
COc1ccccc1N1CCN(C(=O)c2cc3c(s2)CCCCC3)CC1	none (no result: D2 ag-1, D2 PAM-2, D2 antagonist)
O=[N+]([O-])c1ccc(S(=O)(=O)N2CCN(c3ccc(N4CCOCC4)nn3)CC2)cc1	none
CSc1c(CC(=O)NCCO)n(C)c2ccccc12	none
CCc1cc(C(=O)NNC(=O)CCN2CCN(c3ccccc3)CC2)sc1C	D2 ag-1 80, D2 antagonist 66 | D3 arrestin ag inconclusive | D2 ag-3 inconclusive
CCOC(=O)[C@H]1[C@H]2COc3cc(OC)ccc3[C@@H]2N2C(=O)CN(Cc3ccco3)C(=O)[C@@]12C	none | D3 arrestin ag inactive | D2 ag-3 inactive
CCCNC(=O)C(Cc1ccc(I)cc1)NC(=O)c1ccc(C#N)cc1 (stereo unspecified)	none | D3 arrestin ag inactive | D2 ag-3 inactive
COc1ccc2c(c1)CC(C(=O)NCCCN1CCN(c3ccccc3F)CC1)CO2 (stereo unspecified)	none (no result: D2 ag-1, D2 PAM-1, D2 ag-2, D2 antagonist)
CCOc1ccccc1N1CCN(Cc2cccc(OC)c2O)CC1	D2 ag-1 45, D2 antagonist 68 | D3 arrestin ag inactive | D2 ag-3 inactive
CCc1ccccc1NC(=O)Cn1c(=O)n(Cc2ccc3c(c2)OCO3)c(=O)c2ccc(C(=O)NC3CCCCC3)cc21	none (no result: D2 PAM-1, D2 ag-2, D2 antagonist)
COc1ccccc1OCC(=O)NC1CCSc2ccccc21 (stereo unspecified)	none | D3 arrestin ag inactive | D2 ag-3 inactive
Nc1ccc2[nH]ncc2c1	D2 antagonist 34 | D3 arrestin ag inconclusive | D2 ag-3 inactive
FCCCOc1ccc(CN2CCN(c3ccccc3F)CC2)cc1	none (no result: D2 ag-1, D2 antagonist) | D3 arrestin ag inconclusive | D2 ag-3 inconclusive
O=C(NCCCN1CCN(c2ccccc2F)CC1)C1CCN(S(=O)(=O)c2cccs2)CC1	D2 ag-1 70, D2 ag-2 inconclusive, D2 antagonist 75 | D3 arrestin ag inconclusive | D2 ag-3 10µM
Cc1ccc(NC(=O)Cn2c(=O)ccn(Cc3ccccc3)c2=O)cc1S(=O)(=O)N1CCOCC1	none (no result: D2 ag-1, D2 PAM-2, D2 antagonist)
O=C(c1ccccc1)C1CN(Cc2ccccc2)CCC1(O)c1ccccc1 (stereo unspecified)	D2 ag-1 65, D2 antagonist 45 | D3 arrestin ag inactive | D2 ag-3 inactive
CCOC(=O)CNC(=O)C12CC3CC(C1)CC(c1ccc(C)cc1)(C3)C2	none
